Drawing on PubChem BioAssay (NCI), this text covers growth for eight compounds.

Among the test systems are DU-145 prostate; K-562 leukemia; MALME-3M melanoma; MDA-MB-231 breast; RXF 393 renal; SF-268 CNS; SF-295 CNS; SF-539 CNS; UACC-257 melanoma; M14 melanoma; HCT-15 colon; HT29 colon; SNB-75 CNS; SNB-19 CNS; U251 CNS; PC-3 prostate; SK-MEL-5 melanoma; UACC-62 melanoma; LOX IMVI melanoma; SK-MEL-28 melanoma.
What all share (experiment): NCI-60 one-dose screen, 48 h (100 = growth as untreated, 0 = no growth, -100 = all killed)
Common to all, as to settings: 10 µM unless noted

Compounds without any hit were thinned out: in the full panel of roughly 83,000, 20% have a hit.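 Testing used 96-well plates and a 48-hour single-concentration exposure. Example: -40 means 40% of the starting cells died.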 Values without a mark were called inactive. Active and inactive are the calls of the source. The calls were made as follows: active = growth percent below 10; inactive = the rest.

`Cn1cc(-c2noc(-c3cn(C)c4ncc(F)cc34)n2)c2cc(Br)ccc21`: the growth is 84.6% in the assay on DU-145 prostate; 86.6% in the assay with K-562 leukemia; 57.5% in the assay on MALME-3M melanoma; 60.8% in the assay with MDA-MB-231 breast; 90.9% in the assay with RXF 393 renal; 76.1% with SF-268 CNS. For the same compound, the growth in the assay on SF-295 CNS is 84.6%; with SF-539 CNS it was 71.3%; with UACC-257 melanoma it was 98.7%; with M14 melanoma, 85.7%; with HCT-15 colon, 76%; in the assay with HT29 colon, 47.3%. Also, the growth in the assay with SNB-75 CNS was 61.2%; with SNB-19 CNS, 75.9%; in the assay with U251 CNS, 29.4%; in the assay with PC-3 prostate, 75.3%; in the assay with SK-MEL-5 melanoma it was 83.9%; in the assay with UACC-62 melanoma, 76.1%. The growth with LOX IMVI melanoma is 70.7%; with SK-MEL-28 melanoma it was 83.7%.

For `CC(C)=CCC[C@](C)(O)[C@H]1CC[C@]2(C)[C@@H]1CC[C@@H]1[C@@]3(C)CC[C@H](OC(=O)CCC(=O)O)C(C)(C)[C@@H]3CC[C@]12C`, the growth is 40.8% [100 µM] with DU-145 prostate; 24.2% [100 µM] in the assay on K-562 leukemia; 10.5% [100 µM] in the assay on MALME-3M melanoma; 13.5% [100 µM] with MDA-MB-231 breast; 37.8% [100 µM] in the assay with RXF 393 renal; 52% [100 µM] in the assay with SF-268 CNS. Also, the growth in the assay with SF-295 CNS is 4.05% [100 µM] (active); with SF-539 CNS, 31% [100 µM]; in the assay with UACC-257 melanoma, 28.3% [100 µM]; in the assay with M14 melanoma, 30.2% [100 µM]; with HCT-15 colon, 19.3% [100 µM]; in the assay with HT29 colon, 2.98% [100 µM] (active). The growth is 43.3% [100 µM] with SNB-75 CNS; 24.1% [100 µM] in the assay with SNB-19 CNS; 2.41% [100 µM] (active) in the assay with U251 CNS; 27.4% [100 µM] in the assay with PC-3 prostate; -41.3% [100 µM] (active) in the assay on SK-MEL-5 melanoma; -75.4% [100 µM] (active) with UACC-62 melanoma. The figures for the growth in the assay on LOX IMVI melanoma and with SK-MEL-28 melanoma were -64.1% [100 µM] (active) and -46% [100 µM] (active), respectively.

On to `C[n+]1c(-c2ccccc2)c2cc(N)ccc2c2ccccc21`, for which the growth in the assay on DU-145 prostate is 43.8%; with K-562 leukemia it was 33.4%; in the assay on MALME-3M melanoma, -19.5% (active); with MDA-MB-231 breast, 70.8%; in the assay with RXF 393 renal it was 58.9%; in the assay on SF-268 CNS, -6.88% (active). The growth with SF-295 CNS was 75.6%; with SF-539 CNS it was 28.5%; with UACC-257 melanoma, 8.1% (active); in the assay on M14 melanoma it was 74.3%; in the assay with HCT-15 colon, 101%; in the assay on HT29 colon, 31.5%. In addition, the growth with SNB-75 CNS was -0.792% (active); in the assay with SNB-19 CNS, -2.68% (active); in the assay with U251 CNS, 11.6%; in the assay with PC-3 prostate it was 58.4%; with SK-MEL-5 melanoma, 0.275% (active); with UACC-62 melanoma it was 0.188% (active). Further, the growth in the assay on LOX IMVI melanoma is 40.2%; in the assay on SK-MEL-28 melanoma, 10.4%.

Regarding `CCCOc1ccc(-c2nc(-c3ccc(N)cc3)cs2)cc1`, the growth was 133% in the assay on DU-145 prostate; 85.3% with K-562 leukemia; 116% in the assay with MALME-3M melanoma; 99% in the assay with MDA-MB-231 breast; 99.5% in the assay on RXF 393 renal; 133% in the assay on SF-268 CNS. Also, the growth with SF-295 CNS is 89.3%; in the assay with SF-539 CNS, 103%; with UACC-257 melanoma, 111%; with M14 melanoma it was 111%; in the assay with HCT-15 colon, 89.9%; with HT29 colon, 96.7%. The growth with SNB-75 CNS was 98%; in the assay with SNB-19 CNS it was 96.6%; in the assay with U251 CNS, 107%; in the assay with PC-3 prostate, 94.6%; in the assay on SK-MEL-5 melanoma, 100%; in the assay on UACC-62 melanoma, 97%. The growth with LOX IMVI melanoma is 110%; in the assay on SK-MEL-28 melanoma it was 132%.

Consider `CCN(CC)c1ccc2cc(C(Nc3ccc(C)cc3)c3nnnn3C(C)(C)C)c(=O)oc2c1` (stereo not given), for which the growth in the assay on DU-145 prostate is 105%; with K-562 leukemia, 87.5%; in the assay with MALME-3M melanoma, 105%; in the assay with MDA-MB-231 breast, 84.5%; with RXF 393 renal, 87.3%; in the assay on SF-268 CNS, 92.6%. Moreover, the growth in the assay on SF-295 CNS was 102%; in the assay on SF-539 CNS, 103%; in the assay with UACC-257 melanoma, 104%; with M14 melanoma, 103%; with HCT-15 colon, 98.3%; in the assay on HT29 colon, 94.8%. Besides, the growth with SNB-75 CNS was 77.6%; in the assay with SNB-19 CNS, 87.8%; in the assay with U251 CNS, 89.2%; in the assay with PC-3 prostate, 73.7%; in the assay with SK-MEL-5 melanoma it was 83.4%; in the assay with UACC-62 melanoma it was 71.7%. Besides, the growth with LOX IMVI melanoma is 94.8%; with SK-MEL-28 melanoma, 106%.

Regarding `Cc1ncc(C(=O)Nc2ccc(CN3CCN(C)CC3)c(C(F)(F)F)c2)cc1C#Cc1c(N)ncc2ccc(C#N)cc12`, the growth with DU-145 prostate is 27.7%; in the assay with K-562 leukemia, 4.11% (active); in the assay with MALME-3M melanoma, -34.3% (active); in the assay with MDA-MB-231 breast, -12.5% (active); in the assay on RXF 393 renal it was -45% (active); in the assay on SF-268 CNS, 42.1%. The growth is 74.4% in the assay on SF-295 CNS; 48.4% in the assay with SF-539 CNS; -1.39% (active) with UACC-257 melanoma; -12% (active) in the assay on M14 melanoma; 28% with HCT-15 colon; 11.9% in the assay with HT29 colon. Further, the growth with SNB-75 CNS is 56.4%; in the assay on SNB-19 CNS, 77.5%; with U251 CNS, 68.5%; in the assay on PC-3 prostate it was 48.7%; in the assay on SK-MEL-5 melanoma, 16.2%; in the assay on UACC-62 melanoma, 22.5%. Also, the growth was -62.4% (active) with LOX IMVI melanoma and 23.7% in the assay on SK-MEL-28 melanoma.

For `Nc1nc(Nc2ccccc2)c2ncn(Cc3ccc4c(c3)OCO4)c2n1`, the growth in the assay with DU-145 prostate was 80.9%; in the assay on K-562 leukemia it was 15.7%; in the assay on MALME-3M melanoma, 53%; in the assay with MDA-MB-231 breast, 44%; with RXF 393 renal, 52.8%; with SF-268 CNS, 62.8%. Besides, the growth in the assay on SF-295 CNS is 43.6%; in the assay with SF-539 CNS it was 46%; in the assay with UACC-257 melanoma, 72.9%; in the assay with M14 melanoma it was 16.3%; with HCT-15 colon it was 23.1%; with HT29 colon, 20.6%. Besides, the growth with SNB-75 CNS is 29.4%; in the assay on SNB-19 CNS, 54.4%; in the assay with U251 CNS, 49.5%; in the assay on PC-3 prostate, 58.4%; in the assay with SK-MEL-5 melanoma, 21.4%; with UACC-62 melanoma it was 41.3%. For the same compound, the figures for the growth with LOX IMVI melanoma and in the assay on SK-MEL-28 melanoma were 48% and 63.5%, respectively.

With `CN(C)CCOc1ccc(/C(=C(/CCCl)c2ccccc2)c2ccccc2)cc1`, the growth with DU-145 prostate was 49.6%; with K-562 leukemia, 1.34% (active); in the assay on MALME-3M melanoma, -57.8% (active); in the assay with MDA-MB-231 breast, -11% (active); in the assay on RXF 393 renal, -41.7% (active); in the assay with SF-268 CNS, 33%. For the same compound, the growth in the assay with SF-295 CNS was 4.51% (active); in the assay on SF-539 CNS, 1.72% (active); in the assay with UACC-257 melanoma it was -52.4% (active); in the assay with M14 melanoma, -52.2% (active); in the assay with HCT-15 colon, 23.9%; with HT29 colon it was -78.8% (active). In addition, the growth was 36.8% in the assay with SNB-75 CNS; 36.2% in the assay on SNB-19 CNS; -54.6% (active) with U251 CNS; 18.7% in the assay with PC-3 prostate; -98.3% (active) with SK-MEL-5 melanoma; -21.7% (active) in the assay with UACC-62 melanoma. Also, the growth with LOX IMVI melanoma was -84.6% (active); with SK-MEL-28 melanoma, -30.3% (active).
